# Source: PubChem (National Center for Advancing Translational Sciences (NCATS))
# Rows were chosen to be rich in hits. Some 19% of all compounds tested hit in one or more screens of this group.
# TDP1 cell noCPT = qHTS for Inhibitors of human tyrosyl-DNA phosphodiesterase 1 (TDP1): qHTS in cells in absence of CPT; DT40 Tdp1-/- hTDP1 cells, no CPT, ATP luminescence, 48 h; Potency, µM (series often up to 46.2 µM), hits mostly inhibitors; 15% of 420,000 active; AID 686978, 2013; note: nearly all actives have a fitted effect of over 55% in size
#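 Growth of hTDP1-complemented DT40 Tdp1-knockout cells is measured by ATP luminescence after at least 48 hr compound exposure at 37 °C, with DMSO substituting for the 20 nM CPT used in the parallel screen.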
# BCR signal inh = blocks chronic active B-cell receptor signaling; ABC-DLBCL IkBa-CBG/CBR reporter, luminescence ratio, 4 h; Potency, µM (top dose mostly 46.1 µM), most hits filed as inhibitors; 0.05% of 340,000 active; AID 493014; active = well fitted inhibition curve with a large enough effect in the signal ratio, with a control signal flat, not every such curve was filed as active; inconclusive = small, poorly fitted or top-dose-only effect, or effect the other way, or a change in a side signal; the % refers to the signal ratio
#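 TMD8 human ABC-DLBCL cells with doxycycline-inducible IκBα–green luciferase fusion and unfused red luciferase, in 0.5% FBS medium; compounds up to 46 uM, 4 h at 37C. Green/red luminescence ratio, filter-overlap corrected, fitted to concentration-response curves.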
# MCF10A rereplic = DNA re-replication induction in MCF 10a cells; MCF 10A DNA re-replication, Hoechst nuclear intensity, 48 h; Potency, µM (highest dose often 46.1 µM), most hits filed as activators; 2.9% of 350,000 active; note: nearly all actives have a fitted effect of over 50% in size
# SW480 rereplic = induces DNA re-replication in SW480 colon adenocarcinoma cells | SW480 DNA re-replication, Hoechst DNA content imaging, 48 h | 1.8% of 340,000 active | Potency, µM (top dose mostly 46.1 µM), hits mostly activators; note: nearly all actives have a fitted effect of over 55% in size
#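 Compounds, transferred as 23 nL by pin tool, were incubated with cells for 48 hr; DNA content per nucleus was then quantified by Hoechst staining and fluorescence plate imaging.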
# IL1B secr inh = blocks inflammasome-driven IL-1 beta release. THP-1 LPS/ATP IL-1B secretion, AlphaLISA, 16 h; active compounds read low. activity change, % at 57.5 µM. 4.7% of 360,000 active; in the data active = activity change below about -50%; inconclusive = mostly about -30% to -49%
#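 THP-1 cells pretreated 1 hr with compounds (up to 57.5 uM final), then stimulated with LPS (250 ng/mL final) plus ATP (1.25 mM final); secreted IL-1B measured by AlphaLISA after 16 hr, decreased signal indicating inhibition.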
# TDP1 cell CPT = growth inhibition of DT40 Tdp1-/-;hTDP1 cells with camptothecin (screen for TDP1 inhibitors) | chicken DT40 Tdp1-/-;hTDP1 cells + 20 nM CPT, ATP luminescence, 48 h | Potency, µM (titrated, usually from 46.2 µM), most hits filed as inhibitors | 12% of 420,000 active | AID 686979; note: nearly all actives have a fitted effect of over 55% in size
#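 Chicken DT40 Tdp1-/- cells complemented with human TDP1, 400 cells/well, exposed to compounds plus 20 nM camptothecin for at least 48 h at 37 C; viability read as ATP content by CellTiter-Glo luminescence.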
# A number is an active result; – = inactive; ? = inconclusive; · = not tested or not shown; [ ] = dose if it differs, or a comment. Unless noted, calls come from the whole dose curve; as a rule, active = well fitted curve in the direction sought with a large enough effect; inconclusive = small, poorly fitted or top-dose-only effect, or another doubt; inactive = no such curve, though single readings can be large; an effect the other way counts as inactive or inconclusive.
SMILES,TDP1 cell noCPT,BCR signal inh,MCF10A rereplic,SW480 rereplic,IL1B secr inh,TDP1 cell CPT
CN(C)S(=O)(=O)c1cccc(NC(=O)COC(=O)c2cc(-c3cccc(Br)c3)nc3ccccc23)c1,?,–,–,–,–,?
CC1=CC(C)(C)NC(=S)N1c1ccccc1C,25.9µM,–,–,–,–,?
Cc1cc(OCC(=O)NCCc2ccc(Cl)cc2)c2c(C)cc(=O)oc2c1,–,–,–,–,–,–
Cc1cccc(OCC(=O)Nc2cccc(-c3nnc(-c4ccccc4)o3)c2)c1C,?,?,–,–,–,–
COc1ccccc1NC(=O)Cn1nc(-c2ccc3c(c2)OCCO3)ccc1=O,–,?,0.92µM,–,–,–
CCCC(=O)N1CCN(c2ccc(C(=O)c3ccc(OC)c(Br)c3)cc2F)CC1,·,–,·,·,·,·
COC(=O)[C@@H]1CCCN1Cc1ccc2c(c1)CN(Cc1cccc(Cl)c1)CCO2,–,·,·,·,·,–[9.04 µM]
COc1ccc(S(=O)(=O)n2cnc3ccccc32)cc1,–,–,–,–,–,–
CC1CCN(S(=O)(=O)c2ccc3c(ccn3CC(=O)NCc3ccccc3F)c2)CC1,?,·,·,·,·,20.6µM
COc1ccc(NC(=O)C2CC(=O)N(c3ccccc3Cl)C2)c(OC)c1 (configuration not stated),–,–,?,–,–,–
COc1ccc(C(=O)NC(C)CCn2cccn2)cc1OC1CCN(C(C)C)CC1 (configuration not stated),–,–,–,–,–,–
Cc1cc(C)n(-c2nc3ccccc3nc2N2CCN(c3cccc(C(F)(F)F)c3)CC2)n1,?,·,·,·,·,18µM
COc1cc2c(cc1OC)C(C)N(Cc1ccc3c(c1)OCO3)CC2 (configuration not stated),18.4µM,–,–,?,–,?
CC1(C)C2([N+](=O)[O-])CN3CC1([N+](=O)[O-])CN(C2)C3c1ccccc1 (configuration not stated),–,–,–,–,–,–
Cc1ccc(CNC(=O)CN(C)S(=O)(=O)c2cccs2)cc1,–,–,–,–,–,–
O=C(CCC(=O)N1CCOc2ccc(Cl)cc21)NCCCN1CCN(c2ccccc2F)CC1,18µM,–,–,–,–,21µM
C(#CSCc1ccccc1)SCc1ccccc1,–,·,·,·,–,–
COc1ccc(S(=O)(=O)N2CCCCCC2)cc1N(C)S(=O)(=O)c1ccccc1,23µM,–,12µM,–,–,?
CC(=O)Nc1ccc(NC(=O)C(C)Sc2n[nH]c(-c3ccc(C)cc3)n2)cc1 (configuration not stated),–,?,–,?,–,–
CC(OC(=O)C1=Cc2ccccc2OC1)C(=O)NCC1CCCO1 (configuration not stated),–,·,21µM,–,–,?
COc1ccc(C(=O)N2CCC3(CCN(Cc4ccncc4)CC3)CC2)cc1,?,·,·,·,·,–
COc1ccc(CCC(=O)Nc2cccc(S(=O)(=O)N3CCCCCC3)c2)cc1OC,15µM,–,–,–,–,?
CN(Cc1nc2ccccc2c(=O)[nH]1)C(=O)C1CC(=O)N(c2cccc3ccccc23)C1 (configuration not stated),?,–,–,–,–,?
CCOC(=O)c1cc(-c2ccccc2)n(CCCC(=O)Nc2ccc(CC)cc2)c1C,?,–,·,·,·,?
COCCCN1C(=O)C(CC(=O)NCc2cccs2)CC(C(=O)N(C(C)C)C(C)C)=C1C (configuration not stated),–,·,·,·,–,–
SMILES,TDP1 cell noCPT,BCR signal inh,MCF10A rereplic,SW480 rereplic,IL1B secr inh,TDP1 cell CPT
CCCCN(CCCC)C(=O)/C=C/c1cccc([N+](=O)[O-])c1,16µM,–,–,–,?,?
CCOC(=O)C1CCN(C(=O)c2cc(S(=O)(=O)N3CCc4ccccc43)ccc2OC)CC1,?,–,–,–,–,?
N#Cc1c(NC(=O)c2cnccn2)sc2c1CCCC2,11.6µM,–,?,5.8µM,–,9.2µM
CN(Cc1ccco1)c1ncnc2ccc(-c3ccc4c(c3)OCO4)cc12,16.4µM,?,–,–,·,18.4µM
O=C1NC(=O)/C(=C/c2cc3c(cc2Br)OCO3)S1,?,–,–,–,–,–
O=[N+]([O-])c1ccc2nc(-c3ccccc3)n(OCc3ccc(Cl)cc3)c2c1,9.2µM,–,–,–,–,15µM
Cc1ccccc1NC(=O)CSc1nc2ccc(NC(=O)COc3ccccc3F)cc2s1,10µM,·,·,·,·,13µM
COc1ccc(NC(=S)NNC(=O)COc2ccc(Cl)cc2Cl)cc1,21µM,–,–,–,–,?
CCc1ccccc1N(CC(=O)NCc1ccco1)C(=O)c1snc(C(N)=O)c1N,18µM,?,?,–,–,?
CC(=O)Nc1ccc(S(=O)(=O)N2CCN(S(=O)(=O)c3ccccc3)CC2)cc1,–,–,–,–,–,–
CC(=O)c1ccc(OCCNS(=O)(=O)c2ccc(-n3cnnn3)c(C)c2)cc1,?,–,–,–,–,13µM
OCCNc1nc(-c2cccnc2)nc2ccccc12,–,?,?,–,–,–
CCc1cc2c(=O)c(-c3cnn(-c4ccccc4)c3)c(C(F)(F)F)oc2c(CN(C)C)c1O,–,?,–,–,–,–
Cc1ccc(C2(C(=O)N3CCC(n4nc(-c5ccccc5)oc4=O)CC3)CC2)cc1,?,–,21µM,–,–,?
NC(=NCCc1c[nH]c2ccccc12)NS(=O)(=O)c1ccc2ccccc2c1,5.2µM,?,?,–,?,4.6µM
N#Cc1ccc(Oc2nc(C(N)=O)cc(-c3ccccc3)n2)cc1,?,–,–,–,–,–
Cn1c(=O)c(=O)n(C)c2cc(N3CCOCC3)c(NS(=O)(=O)c3ccc(Br)cc3)cc21,–,–,–,–,-69,–
CCn1c(SCC(=O)Nc2nccs2)nnc1-c1ccc(S(=O)(=O)N2CCCCCC2)cc1,18.4µM,?,–,–,–,16.4µM
COc1ccc(C(=O)Nc2ncc3c(n2)CC(C)CC3=O)cc1 (configuration not stated),–,?,–,–,–,–
Cc1ccccc1N=C1NN=C(c2ccccc2F)CS1,?,?,–,?,–,?
C=C1CCC2C(C)(CO)C(O)CCC2(C)C1C/C=C1\C(=O)OCC1O (configuration not stated),5.01µM,·,·,·,·,3.98µM
Cn1c(SCC(=O)Nc2ccc(F)cc2)nc2c([nH]c3ccccc32)c1=O,?,–,–,–,–,18µM
CN(c1ccccc1)S(=O)(=O)c1cccc(C(=O)NCCc2c[nH]c3ccccc23)c1,?,·,–,–,–,15µM
COc1ccc2c(CC(=O)OCC(=O)N3CCc4ccccc43)coc2c1,18µM,–,?,?,–,?
Cc1ccccc1NS(=O)(=O)c1ccc(C(=O)NCc2ccccc2CN2CCCC2)cc1,23.1µM,·,·,·,?,?
O=C(N/N=C/c1ccccn1)c1cc([N+](=O)[O-])cc([N+](=O)[O-])c1,21µM,?,–,?,–,?
COCCCn1c(C(=O)NC2CCCCC2C)cc2c(=O)n3cccc(C)c3nc21 (configuration not stated),21µM,–,?,–,–,16µM
COC(=O)c1cc(Cl)cc2c(C)c(C3(O)CCCCC3)[nH]c12,20.6µM,?,?,–,–,?
CCOc1ccc(C(=O)Nc2nnc(S(=O)(=O)Nc3ccccc3)s2)cc1,?,·,·,·,·,–
